Inconclusive results are not listed. Where a call stands in place of a potency, no number is given. Activity calls are given as the source filed them. Unless noted, calls follow the shape of the dose curve; as a rule, active = well fitted curve in the direction sought with a large enough effect; inconclusive = small, poorly fitted or top-dose-only effect, or another doubt; inactive = no such curve, though single readings can be large; an effect the other way counts as inactive or inconclusive.
How the values were obtained:
[1] = HPAF-II 24hr Apoptosis Induction qHTS against the NCATS CANVASS Library (AID 1347356)
In short: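 500 HPAF-II cells/well; compounds in 11-pnt qHTS; 24 h, 37 C/5% CO2; Caspase-Glo 3/7 added, 15 min RT dark; luminescence read. Doxorubicin control.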

[2] = HEK293 18hr Apoptosis Induction qHTS against the NCATS CANVASS Library (AID 1347357)
In short: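 Caspase-Glo 3/7 luminescence (15 min, room temperature) measured apoptosis after an 18-hour, 37 degrees C exposure of HEK293 cells (500 cells/well) to compounds in 11 points.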

[3] = HPAF-II 12hr Apoptosis Induction qHTS against the NCATS CANVASS Library (AID 1347358)
In short: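 Caspase-Glo 3/7 luminescence (DEVD substrate) reports caspase activity in HPAF-II cells after 12 h compound treatment at 37 degrees C. Compounds were tested in an 11-point series. Doxorubicin served as control.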

[4] = HEK293 24hr Apoptosis Induction qHTS against the NCATS CANVASS Library (AID 1347359)
In short: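 HEK293 cells (500/well, DMEM + 10% FBS) were exposed to compounds in an 11-point series for 24 hours at 37 degrees C, then caspase-3/7 activity was read by Caspase-Glo DEVD luciferase luminescence after 15 min.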

[5] = HPAF-II 18hr Apoptosis Induction qHTS against the NCATS CANVASS Library (AID 1347360)
In short: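 Caspase-3/7 activation was measured with luminescent Caspase-Glo 3/7 reagent (15 min, RT) in HPAF-II cancer cells (500 cells/well). Before detection, cells had been treated for 18 h at 37 C with compounds (11 points).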

[6] = biological target: Luciferin 4-monooxygenase (Photinus pyralis) (UniProt P08659); experiment: Firefly luciferase counterscreen qHTS: Assay Interference Panel against the NCATS CANVASS Library (AID 1347363); also: series mostly up to about 57 µM
In short: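 Purified P. pyralis luciferase was added to compounds (11-point series) preincubated 15 min at room temperature with substrate containing 0.013 mM D-luciferin and 0.013 mM ATP; luminescence was read after 5 min.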

[7] = J3T Cancer Cell Toxicity qHTS against the NCATS CANVASS Library (AID 1347371); also: potency is read from the fitted curve at half-maximal effect
In short: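 Dog glioma J3T, 500 cells/well; cpd 11-pt qHTS; 72 hr, 37C/5% CO2; CellTiterGlo ATP luminescence readout.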

[8] = biological target: Nuclear receptor subfamily 1 group I member 3 (Homo sapiens) (UniProt Q14994); experiment: qHTS for Constitutive Androstane Receptor (CAR) Agonist screened against the NCATS CANVASS Library (AID 1347373);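 also: every well also contained 1.5 µM PK11195 alongside the test compound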
In short: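 Luciferase read-out (ONE-Glo, 30 min RT) of CYP2B6-2.2kb promoter activity in double-stable HepG2-hCAR cells after 24hr compound exposure with 1.5uM PK11195 present; viability measured first by CellTiter-Fluor.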

[9] = qHTS for Hypoxia signaling pathway (HIF-1) agonists against the NCATS CANVASS Library (AID 1347375)
In short: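 Read-out: beta-lactamase FRET (CCF4-AM, ex 405, em 460 and 530 nm) after 2 h at room temperature. ME-180 cells stably carrying HRE-bla were treated 17 h at 37C with compounds in an 11-point concentration series.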

[10] = 10-beta competent E. coli microbial cell viability qHTS against the NCATS CANVASS Library (AID 1347376); also: series mostly up to about 46 µM
In short: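 Luminescence from BacTiter-Glo ATP detection served as the viability read-out; bacteria (0.2 OD) had been incubated overnight at 37C with pin-transferred compounds at 11 concentrations.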

[11] = DH5-alpha competent E. coli microbial cell viability qHTS against the NCATS CANVASS Library (AID 1347377); conditions: outcome: dose series up to 46.1 µM unless noted
In short: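 Luminescent ATP read-out (BacTiter-Glo, 20 min RT) after overnight 37C culture of DH5-alpha E. coli with compounds; daunomycin control at 0.2 nM–9.2 uM final.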

[12] = qHTS for H2AX Agonists against the NCATS CANVASS Library (AID 1347378)
In short: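 Phospho-H2AX (S139) in CHO-K1 lysates measured by HTRF, reported as 665/615 nm emission ratio after 24 hr antibody incubation at room temperature. Cells were first treated with a compound series for 3 hr at 37C (0.76% DMSO final).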

[13] = Inflammasome Signaling qHTS Counterscreen: IL-1-beta AlphaLISA counterscreen against the NCATS CANVASS Library (AID 1347381);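 also: cell-free check with purified IL-1β in medium and no THP-1 cells; series mostly up to about 57 µM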
In short: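 Here, no cellular stimulation occurs; compounds in an 11-point series meet 4 pg purified IL-1-beta directly. Bead-based AlphaLISA detection follows (1 h acceptor/antibody, then 30 min donor, dark, room temperature), with excitation at 680 nm.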

[14] = Cytotoxicity qHTS for assessment of Hepg2 cells membrane integrity screened against the NCATS CANVASS Library (AID 1347387)
In short: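 LDH release read by fluorescence (560 nm ex/590 nm em) after CytoTox-ONE addition and 10 min RT; signal tracks lysed cells. HepG2, 2000 cells/well, plated overnight; compound 5 hr, 37C, 5% CO2, final 0.59 nM - 46 uM, 11 points.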

[15] = qHTS for activators of dead-cell proteases activity screened against the NCATS CANVASS Library (AID 1347392);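 also: luminescence from protease leaking out of membrane-damaged cells cleaving impermeant substrate; rising signal means more cytotoxicity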
In short: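 Cytotoxicity in HepG2 cells was assessed by released protease cleaving AAF-aminoluciferin, with luminescence as signal. Exposure lasted 5 h at 37C across an 11-point series.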

[16] = qHTS for inhibitors of Rabies Virus screened against the NCATS CANVASS Library (AID 1347402; calls by dose curve; also: series mostly up to about 46 µM)

Sequence of Luciferin 4-monooxygenase (Photinus pyralis) (P08659 whole entry, looked up): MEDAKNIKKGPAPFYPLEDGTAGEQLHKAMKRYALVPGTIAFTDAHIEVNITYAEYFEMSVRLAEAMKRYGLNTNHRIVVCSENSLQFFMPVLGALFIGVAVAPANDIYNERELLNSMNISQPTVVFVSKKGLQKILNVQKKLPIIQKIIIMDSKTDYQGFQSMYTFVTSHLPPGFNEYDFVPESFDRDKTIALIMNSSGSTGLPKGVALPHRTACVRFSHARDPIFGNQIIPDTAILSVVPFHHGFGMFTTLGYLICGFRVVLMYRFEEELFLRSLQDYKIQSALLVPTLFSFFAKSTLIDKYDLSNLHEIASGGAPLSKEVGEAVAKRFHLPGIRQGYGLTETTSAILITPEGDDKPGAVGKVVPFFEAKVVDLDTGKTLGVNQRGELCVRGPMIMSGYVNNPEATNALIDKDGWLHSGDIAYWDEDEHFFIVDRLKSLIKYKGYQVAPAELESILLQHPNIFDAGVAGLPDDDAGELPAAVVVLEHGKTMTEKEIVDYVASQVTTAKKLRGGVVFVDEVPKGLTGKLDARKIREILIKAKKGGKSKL
Sequence of Nuclear receptor subfamily 1 group I member 3 (Homo sapiens) (Q14994 whole entry, looked up): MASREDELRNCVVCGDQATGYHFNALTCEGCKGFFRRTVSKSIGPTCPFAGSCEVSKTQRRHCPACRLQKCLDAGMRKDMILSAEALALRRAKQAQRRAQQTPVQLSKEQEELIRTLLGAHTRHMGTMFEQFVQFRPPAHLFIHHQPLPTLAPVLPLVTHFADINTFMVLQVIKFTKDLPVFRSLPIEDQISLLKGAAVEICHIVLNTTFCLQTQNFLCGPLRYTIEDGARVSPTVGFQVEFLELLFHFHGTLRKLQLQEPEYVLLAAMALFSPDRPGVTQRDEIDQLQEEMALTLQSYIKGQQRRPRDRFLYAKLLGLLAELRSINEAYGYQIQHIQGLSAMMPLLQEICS

Row | SMILES | outcome [1] | outcome [2] | outcome [3] | outcome [4] | outcome [5] | Potency [6] | Potency [7] | Potency [8] | outcome [9] | outcome [10] | outcome [11] | Potency [12] | outcome [13] | outcome [14] | outcome [15] | outcome [16]
1 | C[C@]12CC(O)C3[C@@H](CC[C@@H]4C[C@@H](O)CC[C@]34CO)[C@@]1(O)CC[C@@H]2C1=CC(=O)OC1 (stereo partly specified) | inactive | inactive | inactive | inactive | inactive | inactive | 10.5 µM (active) | inactive | inactive | inactive | inactive | inactive | inactive | inactive | inactive | inactive
2 | CO[C@H]1[C@H](O[C@H]2CC[C@]3(C=O)[C@H]4CC[C@]5(C)[C@@H](C6=CC(=O)OC6)CC[C@]5(O)[C@@H]4CC[C@]3(O)C2)O[C@H](C)[C@H](O)[C@@H]1OC | inactive | inactive | inactive | inactive | inactive | inactive | 0.372 µM (active) | inactive | inactive | inactive | inactive | inactive | inactive | inactive | inactive | 
3 | C[N+](C)(C)CCc1c[nH]c2ccccc12 | inactive | inactive | inactive | inactive | inactive | inactive | inactive | inactive | inactive | inactive | inactive | inactive | inactive | inactive | inactive | inactive
4 | CC(C)CC1C(=O)O[C@H](C(C)C)C(=O)N(C)C(CC(C)C)C(=O)O[C@@H](C(C)C)C(=O)N(C)C(CC(C)C)C(=O)O[C@H](C(C)C)C(=O)N(C)C(CC(C)C)C(=O)O[C@@H](C(C)C)C(=O)N1C (stereo partly specified) | inactive | inactive | inactive |  | inactive | inactive | inactive | inactive | inactive | inactive | inactive | inactive | inactive | inactive | inactive | inactive
5 | CCCC[C@@H](C)/C=C1/CN2CCC[C@H]2[C@@](C)(O)[C@@H]1O | inactive | inactive | inactive | inactive | inactive | inactive | inactive | inactive | inactive | inactive | inactive | inactive | inactive | inactive | inactive | inactive
6 | C=C[C@]12C=CCN3CC[C@@]4(c5ccccc5NC(=O)[C@@H]4C1)[C@@H]32 | inactive | inactive | inactive | inactive | inactive | inactive | inactive | inactive | inactive | inactive | inactive | inactive | inactive | inactive | inactive | inactive
7 | CCCC[C@@H]1CC[C@H]2CCCC(CCCO)N12 (stereo partly specified) | inactive | inactive | inactive | inactive | inactive | inactive | inactive | inactive | inactive | inactive | inactive | inactive | inactive | inactive | inactive | inactive
8 | C/C=C(\C)C(=O)O[C@@H]1[C@@H](O)[C@@H]2O[C@H]3[C@H](O[C@@H](CCCCC)CCCCCCC(=O)CCC(=O)OC[C@@H](O2)[C@H]1OC(=O)/C=C/c1ccccc1)O[C@H](C)[C@H](OC(C)=O)[C@@H]3O | inactive | inactive | inactive | inactive | inactive | inactive | inactive | inactive | inactive | inactive | inactive | inactive | inactive | inactive | inactive | 
9 | C/C=C1/CN2C3CC1C1=CCC(=O)N4c5ccccc5[C@@]3(C[C@@H]2C2=C[C@H]3C5CC6N(CC[C@@]67c6ccccc6N(C2=O)[C@@H]37)C/C5=C/C)[C@H]14 (stereo partly specified) | inactive |  | inactive |  | inactive | inactive | 23.5 µM (active) | inactive | inactive | inactive |  |  | inactive | inactive | inactive | 
10 | C[C@]12CCC3[C@@H](CC[C@@H]4C[C@@H](O)CC[C@]34CO)[C@@]1(O)CC[C@@H]2C1=CC(=O)OC1 (stereo partly specified) | inactive | inactive | inactive | inactive | inactive | inactive | 2.96 µM (active) | inactive | inactive | inactive | inactive | inactive | inactive | inactive | inactive | 
